About 2,000 (36%) of roughly 5,500 compounds were called active. Inconclusive results (about 18%) are left out. Cut-off read from the data, not from the text of the source: active = normalized growth mostly below about 0.91 (no sharp cut-off); inconclusive = no clear call, values can overlap the other calls; inactive = mostly above about 0.92. This is one part of the list.
Experiment: chemical genetic growth profiling, strain panel (AID 1159580);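 note: tested at 20 µM; growth read once vehicle control cultures reached saturation at 30 °C; 1 = growth at the plate median or of vehicle wells; lower values mean less growth of the strain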
Conditions: S. cerevisiae deletion strains, growth OD
[1] = locus YAL013W, strain DEP1, hits give low values
[2] = locus YDR150W, strain NUM1, hits give low values
[3] = locus YGR078C, strain PAC10, hits give low values
[4] = locus YNL153C, strain GIM3, hits give low values
[5] = locus YNL322C, strain KRE1, hits give low values
[6] = locus YPL055C, strain LGE1, hits give low values
[7] = locus YPL241C, strain CIN2, hits give low values

Measured: normalized growth

CN1CCc2ccccc2Cc2[nH]c3ccccc3c2CC1
inactive: [1] 1.01 | locus YAL040C, strain CLN3, hits give low values 1.04 | locus YCL061C, strain MRC1 (second series), hits give low values 1.01 | [2] 1.01 | locus YDR363W, strain ESC2, hits give low values 0.97 | locus YER002W, strain NOP16, hits give low values 0.996 | [3] 0.994 | locus YNL128W, strain TEP1, hits give low values 1.01 | [4] 1.03 | locus YNL175C, strain NOP13, hits give low values 1.01 | locus YNL197C, strain WHI3, hits give low values 1.01 | locus YNL224C, strain SQS1, hits give low values 0.996 | [5] 1.02 | locus YOR083W, strain WHI5 (second series), hits give low values 0.998 | [6] 1.01 | [7] 1.01

O=C1CCCc2c1nc(-c1ccccc1)n2O
inactive: [1] 1 | locus YBR229C, strain ROT2, hits give low values 1 | locus YDL101C, strain DUN1, hits give low values 1.03 | [2] 0.966 | locus YEL061C, strain CIN8, hits give low values 1.05 | [3] 1 | locus YHR030C, strain SLT2, hits give low values 1.05 | locus YHR087W, strain rtc3, hits give low values 0.999 | locus YJL187C, strain SWE1, hits give low values 1.02 | locus YJR043C, strain POL32, hits give low values 0.995 | locus YJR075W, strain HOC1, hits give low values 1.01 | locus YKL190W, strain CNB1, hits give low values 1 | locus YLR039C, strain RIC1, hits give low values 1.04 | locus YLR058C, strain SHM2 (second series), hits give low values 1.03 | locus YLR085C, strain ARP6, hits give low values 0.998 | locus YLR262C, strain YPT6, hits give low values 1.06 | locus YML094W, strain GIM5, hits give low values 1.01 | locus YMR219W, strain ESC1, hits give low values 1.01 | locus YMR263W, strain SAP30, hits give low values 0.999 | [4] 1.03 | locus YNL298W, strain CLA4 (second series), hits give low values 0.993 | [5] 1.01 | locus YNR030W, strain Alg12, hits give low values 1.01 | locus YOL006C, strain TOP1, hits give low values 0.999 | [6] 0.905 | [7] 1.02 | locus YPR135W, strain CTF4, hits give low values 1
